This is a sample that favours compounds with a hit; in the whole collection about 1.2% have one here.
LAP4-GFP MLPCN: modulators of LAP4-GFP expression in yeast, primary screen, S. cerevisiae, multiplex flow cytometry, MLPCN library | 3 h; median GFP as percent of DMSO wells | GFP response vs DMSO, % at 10 µM | actives 0.34% (n = 320,000) | AID 2023, 2009;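 active = GFP response vs DMSO above a set limit, about the screen mean plus 3 SD, cut at about 150% in these data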
CIT2-GFP yeast: modulators of CIT2-GFP expression in yeast, primary screen, S. cerevisiae, GFP fusion, multiplex flow cytometry, MLPCN library; S. cerevisiae CIT2-GFP strain, 3 h; 100 means same as DMSO wells; GFP response vs DMSO, % at 10 µM; actives 0.065% (n = 320,000); AID 2029, 2009;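 active = GFP response relative to DMSO above a set limit, near the screen mean plus 3 SD, cut at about 150% in these data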;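 also: ratio of well median GFP fluorescence to mean of DMSO wells on the plate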
RPL19A-GFP yeast: RPL19A-GFP expression modulators in yeast, primary screen, cell-based, S. cerevisiae, multiplex flow cytometry, MLPCN | S. cerevisiae RPL19A-GFP strain, 3 h; stronger effect = lower value | percent response vs DMSO, % at 10 µM | actives 0.3% (n = 330,000) | AID 2025, 2009;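 active = percent response vs DMSO below 50%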;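 also: median channel GFP fluorescence of the barcoded RPL19A-GFP strain; lower means less RPL19A-GFP as with rapamycin TOR inhibition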
DSG3 Ab inh: inhibitors of pemphigus antibody binding to DSG3, primary screen, biochemical, bead-based, flow cytometry, scFv-GFP. Desmoglein-3 (Homo sapiens), P32926. DSG3-coupled beads, scFv-anti-DSG3-GFP binding; stronger effect = lower value. binding (percent of control), % at 10 µM. actives 0.48% (n = 310,000). AID 588358, 2011;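 active = binding more than 3 SD below its plate's average and above zero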;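 also: hits lower antibody fragment binding to DSG3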
MEP2 TOR yeast: modulators of MEP2-GFP levels in yeast, primary screen, S. cerevisiae, multiplex flow cytometry, MLPCN library; S. cerevisiae MEP2-GFP strain, 3 h; 100% = DMSO control level; GFP response vs DMSO, % at 10 µM; actives 0.51% (n = 330,000); AID 2016, 2009;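 active = GFP response versus DMSO above a set limit, roughly screen mean plus 3 SD, cut at about 180% in these data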;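 also: median GFP fluorescence of the barcode-gated MEP2-GFP cells per well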
AGP1-GFP MLPCN: modulators of AGP1-GFP expression in yeast TOR pathway, primary screen, cell-based, multiplex flow cytometry, S. cerevisiae, MLPCN library | 3 h; GFP as percent of DMSO wells | actives 0.02% (n = 320,000) | GFP response vs DMSO, % at 10 µM;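 active = GFP response relative to DMSO above a set limit, near screen average plus 3 SD, cut at about 150% in these data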;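 also: median GFP channel fluorescence of the gated AGP1 strain per well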
LAP4 cherry2: LAP4-GFP expression modulators in yeast, confirmation, cell-based, second cherry pick, flow cytometry | shares compounds with LAP4-GFP MLPCN | S. cerevisiae LAP4-GFP strain, 3 h | GFP response vs DMSO, % at 10 µM | actives 20% (n = 590);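 active = GFP signal as percent of the solvent control above about 150%, meaning raised reporter expression, limit read from the data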
MEP2 cherry2: modulators of MEP2-GFP levels in yeast, confirmation, S. cerevisiae, flow cytometry GFP, second cherry picks | shares compounds with LAP4-GFP MLPCN | S. cerevisiae MEP2-GFP strain, 3 h | GFP response vs DMSO, % at 10 µM | actives 10% (n = 590) | AID 2622, 2010;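 active = GFP signal above 150% of the solvent control wells, that is a rise of more than half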;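 also: median channel GFP fluorescence of all gated yeast cells per well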
RPL19A GFP CP2: RPL19A-GFP modulators in TOR pathway yeast, confirmation, cell-based, S. cerevisiae, flow cytometry, second cherry pick; shares compounds with LAP4-GFP MLPCN; S. cerevisiae RPL19A-GFP strain, 3 h; stronger effect = lower value; 100% means same as DMSO wells; GFP response vs DMSO, % at 10 µM; actives 3% (n = 590); AID 2623, 2010;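 active = under 65% GFP response relative to DMSO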;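 also: median GFP channel fluorescence per well over the all cells gate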
CIT2 GFP CP2: modulators of CIT2-GFP expression in yeast, confirmation, flow cytometry, second cherry pick, single plex; shares compounds with LAP4-GFP MLPCN; S. cerevisiae CIT2-GFP strain, 3 h; DMSO control wells read 100%; GFP response vs DMSO, % at 10 µM; actives 8% (n = 590); AID 2624, 2010;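 active = GFP response vs DMSO above about 150%, limit read from the data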;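 also: median green fluorescence per well over all gated yeast cells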
AGP1 GFP CP2: AGP1-GFP expression modulators, hit retest, confirmation, cell-based, flow cytometry, S. cerevisiae, cherry pick set 2. shares compounds with LAP4-GFP MLPCN. 590 tested, under 10 active. percent response vs DMSO, % at 10 µM. S. cerevisiae AGP1-GFP strain, 3 h;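 active = over 150 percent of DMSO response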;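 also: median GFP channel fluorescence over all cells without mother daughter split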
s288c autofluor: compound autofluorescence in yeast s288c, dose response, artefact control for yeast TOR pathway GFP screen, s288c strain. fluorescence change (kMESF span) at 33 µM. 610 tested, under 10 active. S. cerevisiae s288c, 520 nm autofluorescence, flow cytometry, 3 h; stronger effect = higher value; zero means same as solvent-only cells. shares compounds with LAP4-GFP MLPCN;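 active = fluorescence span over the dose series, or activity score, above about 33, limit read from the data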
Yeast autofl DR: autofluorescence of compounds in yeast s288c, dose response, artefact control for yeast TOR pathway GFP screen, primary hits, KU SAR, s288c parental | fluorescence change (span) at 33 µM | AID 488829, 2010 | shares compounds with LAP4-GFP MLPCN | 110 tested, under 10 active | S. cerevisiae s288c parental, compound autofluorescence, flow cytometry, 3 h;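 active = fluorescence change span, or the activity score built from it, above 25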
TORC1 bypass gr: wild-type yeast growth inhibition sparing TORC1 bypass cells, mechanism study for yeast TOR pathway GFP screen, BY4741 wild type, TORC1 bypass strain; shares compounds with LAP4-GFP MLPCN; growth rating (0-3) at 30 µM; S. cerevisiae BY4741 spot growth rating, 48-72 h; stronger effect = lower value; AID 504456, 2011; 120 tested, under 10 active;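 active = growth rating at most 1 for wild type yeast while the TORC1 bypass strain still grows fully, rated 3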
Of the large screens only hits and unclear results are named; the others gave an inactive call (follow-up assays come after a bar, where shown).

CC(=O)N1CCc2cc(S(=O)(=O)CCC(=O)NCc3ccc(F)cc3)ccc21	none | LAP4 cherry2 inactive | MEP2 cherry2 inactive | RPL19A GFP CP2 inactive | CIT2 GFP CP2 inactive | AGP1 GFP CP2 inactive
CCCc1cc(=O)[nH]c(SCC(=O)c2c(N)n(C3CC3)c(=O)[nH]c2=O)n1	none
O=C(CN(C(=O)c1csnn1)c1ccc(F)cc1)NCCc1ccccc1	none
Cc1cccc2c1NC(=O)/C2=C\C(=O)c1cccs1	LAP4-GFP MLPCN 185.3 | s288c autofluor inactive
CCOC(=O)C(=O)Nc1cc([N+](=O)[O-])ccc1C	none
CN1CCN(c2nc(-c3ccccc3)c3cc(Cl)ccc3n2)CC1	none
CCc1nc2ccccc2c(=O)n1NC(=O)c1c(O)c2cccc3c2n(c1=O)CCC3	none | LAP4 cherry2 inactive | MEP2 cherry2 inactive | RPL19A GFP CP2 64 | CIT2 GFP CP2 inactive | AGP1 GFP CP2 inactive | s288c autofluor inactive
COc1ccc2[nH]c(C(=O)O)c(CCN3C(=O)c4cccc([N+](=O)[O-])c4C3=O)c2c1	none | LAP4 cherry2 inactive | MEP2 cherry2 inactive | RPL19A GFP CP2 inactive | CIT2 GFP CP2 inactive | AGP1 GFP CP2 inactive
CCc1ccc2c(c1)/C(=C/C(=O)c1cccs1)C(=O)N2	LAP4-GFP MLPCN 169.4 (no result: DSG3 Ab inh) | s288c autofluor inactive
CCOC(=O)C1CCN(C(=O)CC2(CC(=O)O)CCCC2)CC1	none
CC(N)C(=O)NC(CO)C(O)C(N)C=O (configuration not stated)	none (no result: LAP4-GFP MLPCN, CIT2-GFP yeast, RPL19A-GFP yeast, MEP2 TOR yeast, AGP1-GFP MLPCN)
CCCc1nnc(NC(=O)c2c(O)c3cccc4c3n(c2=O)CCC4)s1	none (no result: DSG3 Ab inh) | LAP4 cherry2 inactive | MEP2 cherry2 inactive | RPL19A GFP CP2 50 | CIT2 GFP CP2 inactive | AGP1 GFP CP2 inactive | s288c autofluor inactive

Screening results (PubChem BioAssay)
